Assay results as given in the supplement of paper PMC11417369.
The full ranking holds about 25,000 sequences; the median of “ln(normalized median fluorescence intensity)” is about 9.3, and the highest 2% start at about 10. This is one part of a sample in which the highest values are shown more often than they occur.

What follows are sequences tested on PF3D7_0420300 AP2 domain 1 (GST-tagged) (assay: gcPBM binding intensity (ln(normalized median fluorescence intensity)); higher = stronger DNA binding).
Summary of the method: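 An Agilent 4 × 180k array carrying primer-extended double-stranded 36-bp intergenic genomic probes and negative controls received GST-tagged P. falciparum DNA-binding domains expressed in E. coli, about 25 μg on average, for 1 h. The binding buffer contained 1× PBS, 1% milk, 0.2 mg/ml BSA, 0.5% salmon testes DNA and 0.03% Triton X-100. Binding intensity is the top Masliner-normalised natural-log median intensity across replicate spots of either probe orientation, read after Alexa488 anti-GST antibody staining and a 488 nm scan.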
For “TTTGGCTAGTCAAGTTGTACAAAAAAAAAAAAAAAA [XGTACX_site8382]”, the “gcPBM binding intensity (ln)” value was 8.58. “ATACATCAAGGACACACACACACACCCACACCCACA [CACACA_site8013]” was tested, and the “gcPBM binding intensity (ln)” value was 10.3. With “TTATACTAAATGAACACACACACATATATATATATA [CACACA_site99]” the “gcPBM binding intensity (ln)” value was 9.81. With “TGTAGATATTATATATGTACGCATATGAAATATATA [XGTACX_site1586]” the “gcPBM binding intensity (ln)” value was 9.09. For “GTTAAAAAAAGGAGAGATCTCACACAAATATATATA [GTGCAC_negctrl_site117]”, the “gcPBM binding intensity (ln)” value was 9.22. For “ATGTTATAAAATATATGTACATATTTATATAAAATA [XGTACX_site5766]”, the “gcPBM binding intensity (ln)” value was 9.14. “TCATATATTTATGTATGTACATATATATATAGATTA [XGTACX_site380]” was tested, and the “gcPBM binding intensity (ln)” value was 9.01. “CATATATATATATATACACACATATATATTTTCTTT [CACACA_site1457]” was tested, and the “gcPBM binding intensity (ln)” value was 9.46. With “TAAATATATAAATACACACACATACACAAAAAAAAA [CACACA_site5890]” the “gcPBM binding intensity (ln)” value was 10.1. With “AAATAAATAATAAATAAATAAATAAAATACCAAATA [GTGCAC_negctrl_site620]” the “gcPBM binding intensity (ln)” value was 9.6. For “ATAAATACTAAAAATGAAATATAGAAAATAGCAATA [CACACA_negctrl_site501]”, the “gcPBM binding intensity (ln)” value was 9.61. “TATATTTATTATAACACACACATATAAATATTATAG [CACACA_site6726]” was tested, and the “gcPBM binding intensity (ln)” value was 9.67. For “TATTTTTATATAATGTGTACTTATACCTTATTTTTT [XGTACX_site1658]”, the “gcPBM binding intensity (ln)” value was 9.3. In the case of “TATATATGTATATATGGTACAGAATATTCTACATTA [XGTACX_site5077]”, the “gcPBM binding intensity (ln)” value is reported as 9.23. With “TGGGAGCACAGACACACACACACACCCATATATATA [CACACA_site335]” the “gcPBM binding intensity (ln)” value was 10.1. “TACGTATGCCTGTGATGTACATATATATATACATAC [XGTACX_site4728]” was tested, and the “gcPBM binding intensity (ln)” value was 9.36. For “TATTTTATTTTTTTATGTACACAAAAAAAAAAAAAA [XGTACX_site945]”, the “gcPBM binding intensity (ln)” value was 8.63. “TTACACATATATATAAATATATATAAATATATATAT [CACACA_negctrl_site150]” was tested, and the “gcPBM binding intensity (ln)” value was 9.08. “AAAGATAAAAAAAGTACACACACACCGATATATATA [CACACA_site9006]” was tested, and the “gcPBM binding intensity (ln)” value was 10.2. For “GTGTATTTTGTGCGCACACACATGCAAAAAGAAATA [CACACA_site6660]”, the “gcPBM binding intensity (ln)” value was 9.55. For “AAAAAATAAATAAATACACACAAATCTATATTTATA [CACACA_site7243]”, the “gcPBM binding intensity (ln)” value was 9.51. For “CACATACACATACACATACACACGCATAGAAACATA [CACACA_site2136]”, the “gcPBM binding intensity (ln)” value was 9.79. For “GTAATTTTATATGGTTGTACATATATATATATATAT [XGTACX_site6659]”, the “gcPBM binding intensity (ln)” value was 9.32.
